Compound activity from PubChem.
Hits are enriched below; roughly 5.5% of the tested compounds scored in any of these assays.
uPA generation: inhibitors of cell surface uPA generation. 0.31% of 330,000 active. cell surface uPA generation assay, qHTS. Potency, µM (highest dose often 38.3 µM), inactives show top-dose activity change, negative = inhibition, usual class: inhibitors. AID 540303; active = well fitted inhibition curve with a large enough effect; inconclusive = small, poorly fitted or top-dose-only effect; inactive = no such curve, though single readings can be large or run the other way; tested in mouse RAW 264.7 cells; note: % is set by controls: 0 for no effect and ±100 for the full control effect; nearly all actives have a fitted effect of over 55% in size
Mito fusion yeast: inhibitors of mitochondrial division or activators of mitochondrial fusion; S. cerevisiae fusion-defective mutant growth rescue, CellTiterGlo 48 h; 0.23% of 320,000 active; Potency, µM (doses to about 46.1 µM), without a hit: top-dose growth rescue (activation), most hits filed as activators; note: % of control where 0% means no effect; nearly all actives have a fitted effect of over 45% in size
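Yeast fusion mutant, YPEG (non-fermentable carbon), compound, 48 h at 37C non-permissive; CellTiterGlo added, 10 min RT, luminescence read. Rescued growth = division inhibition.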
Gal4-VP16 FLuc: counter-screen for ROR gamma inhibitors: Gal4-VP16 reporter; Drosophila S2 Gal4-VP16 UAS-luciferase, luminescence, 20 h; Potency, µM (highest dose often 53.6 µM), for inactives: at the highest dose activity, negative = inhibition, most hits filed as inhibitors; 3.5% of 310,000 active; AID 2546;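 note: Gal4-VP16 expression switched on by copper sulfate through the metallothionein promoter; % is set by controls: 0 for no effect and ±100 for the full control effect; nearly all actives have a fitted effect of over 50% in size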
a7 integrin act: integrin-mediated muscular dystrophy alleviation activation; 0.064% of 350,000 active; alpha7betagal myoblasts, beta-gal FDG fluorescence, 48 h; Potency, µM (top dose mostly 38.3 µM), without a hit: top-dose activation, hits mostly activators;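 note: 100% = response of the positive control SU9516; nearly all actives have a fitted effect of over 60% in size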
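alpha7betagal+/- myoblasts (passage 13, 250/well) treated 48 h at 37C with compounds at 1:260 dilution of DMSO stock. Lysed, then beta-galactosidase activity read as FDG fluorescence (ex 480/em 540) after 30 min, with pre-read for autofluorescence.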
Chronic BCR inh: blocks chronic active B-cell receptor signaling; AID 493014; ABC-DLBCL IkBa-CBG/CBR reporter, luminescence ratio, 4 h; 0.05% of 340,000 active; Potency, µM (titrated, usually from 46.1 µM), inactives show at the highest dose activity change, negative = inhibition, most hits filed as inhibitors; active = well fitted inhibition curve with a large enough effect in the signal ratio, with a control signal flat, not every such curve was filed as active; inconclusive = small, poorly fitted or top-dose-only effect, or effect the other way, or a change in a side signal; the % refers to the signal ratio;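 note: plate controls were basal doxycycline-induced cells for no effect and cells given 10 µM MG132 for full effect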
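Cell line TMD8 (human ABC DLBCL), stably expressing tet-inducible CBG68-IkBa fusion and CBR; IMDM/0.5% FBS; cpd up to 46 uM; dox induction, 4 h, 37C/5% CO2; dual luminescence; green/red ratio; MG132 control.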
RORgamma inh: ROR gamma (mouse) transcription inhibition; Potency, µM (top dose mostly 53.6 µM), without a hit: top-dose activity change, negative = inhibition, most hits filed as inhibitors; P51450; Drosophila S2 Gal4-RORgamma UAS-luciferase reporter, 20 h; 5.4% of 310,000 active; AID 2551; note: % is set by controls: 0 for no effect and ±100 for the full control effect; nearly all actives have a fitted effect of over 60% in size
Target sequence (P51450 whole entry, looked up, the tested form may be a part): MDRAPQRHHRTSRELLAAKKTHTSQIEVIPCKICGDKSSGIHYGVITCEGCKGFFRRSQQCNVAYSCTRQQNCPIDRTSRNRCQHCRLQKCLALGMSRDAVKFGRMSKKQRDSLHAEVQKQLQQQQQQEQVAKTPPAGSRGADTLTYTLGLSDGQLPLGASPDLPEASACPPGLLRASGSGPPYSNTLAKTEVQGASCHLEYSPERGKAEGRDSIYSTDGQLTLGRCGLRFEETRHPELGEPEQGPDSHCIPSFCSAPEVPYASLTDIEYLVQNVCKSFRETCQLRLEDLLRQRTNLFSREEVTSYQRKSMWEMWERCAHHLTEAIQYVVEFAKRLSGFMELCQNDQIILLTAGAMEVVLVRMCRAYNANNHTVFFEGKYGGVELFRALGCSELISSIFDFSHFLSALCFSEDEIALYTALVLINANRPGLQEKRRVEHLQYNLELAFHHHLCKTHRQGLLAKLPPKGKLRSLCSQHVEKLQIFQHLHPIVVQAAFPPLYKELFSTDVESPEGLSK
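Read-out: Photinus luciferase luminescence; inhibitors lower reporter signal. Insect Schneider cells with Gal4-ROR gamma fusion under metallothionein promoter, UAS reporter; 700 uM final copper sulfate induction, 20 hr, ambient temperature.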
* = called active by the depositor; u = inconclusive; x = no result given; ! = not confirmed by another sample; [ ] = another dose, or the depositor's remark. Unless noted, calls come from the whole dose curve; as a rule, active = well fitted curve in the direction sought with a large enough effect; inconclusive = small, poorly fitted or top-dose-only effect, or another doubt; inactive = no such curve, though single readings can be large; an effect the other way counts as inactive or inconclusive. Potency is the fitted concentration of half-maximal effect.

SMILES	uPA generation	Mito fusion yeast	Gal4-VP16 FLuc	a7 integrin act	Chronic BCR inh	RORgamma inh
C/C(Cn1nc([N+](=O)[O-])cc1C)=N\NC(=O)c1cccc(Br)c1	-1%	0%	u	1%	u	13µM*
O=C1CN(C(=O)CSc2nc3cc(Cl)ccc3c(=O)n2Cc2ccccc2)c2ccccc2N1	11%	2%	13µM*	-66%	u	u
COc1ccc(OCc2cccc(C(=O)O)c2)cc1	-4%	-3%	u	3%	u	1.8µM*
O=C(NC(=S)NNC(=O)c1ccccc1[N+](=O)[O-])c1ccccc1	1%	5%	3.2µM*	11%	u	4.5µM*
CC(=O)OCC(NC(=O)C(CCCCNC(=O)OCc1ccccc1)NC(=O)OC(C)(C)C)C1OC(n2cc(F)c(=O)[nH]c2=O)C(OC(C)=O)C1OC(C)=O (stereo unspecified)	x	x	12%	x	x	23%
COc1ccc(C#CC2C=CC(Oc3cc(C)cc(C)c3)C(CO)O2)cc1 (stereo unspecified)	x	x	-4%[10 µM]	x	x	3%[10 µM]
NC(=S)Nc1cc(Cl)cc(Cl)c1	-12%	2%	-6%	-8%	u	-33%
COc1ccc(-n2c(=S)[nH]c3ccccc32)cc1	4%	1%	20µM*	-9%	-13%	4.5µM*
COc1cc(/C=N/NC(=S)NCCc2ccccc2)cc(OC)c1OC	9%	u	u	33%	u	13µM*
O=C(CSc1cccc2cccnc12)Nc1ccccc1F	4%	-4%	u	-44%	u	u
CCOc1ccc(NC(=S)Nc2ccc(OCC)cc2)cc1	-6%	-7%	-30%	14%	-4%	10µM*
O=C(c1ccccc1)N1N=C(c2ccc(F)cc2)CC1(O)C(F)(F)F (stereo unspecified)	16%	-7%	u	-8%	-10%	u
COc1ccccc1OCC(=O)NNC(=O)c1cnccn1	-2%	0%	-3%	-4%	1%	11µM*
COc1ccc(Oc2ncc3nc(-c4ccc(Cl)cc4)c(=O)n(C[C@H]4CCCO4)c3n2)cc1	x	x	-8%	x	x	28%
CC1CC(C)(C)NC(=S)N1CC(=O)NCc1ccc(Cl)cc1 (stereo unspecified)	2%	-7%	u	u	u	11µM*
O=C(O)c1ccc2ncsc2c1	6%	-1%	-3%	-5%	u	-1%
Cc1ccc(NC(=O)Nc2ccc3c(c2)OCO3)c(OC(F)F)c1	-4%	-1%	3%	44%	-2%	-16%
CC1CCN(c2[nH]c(=S)c(C#N)c3c2CCCC3)CC1	6%	-5%	u	-25%	0%	7.1µM*
O=C(NC(=S)N1CCc2ccccc21)c1ccc(Br)o1	1%	8%	0.32µM*	4%	u	0.25µM*
COc1ccccc1-c1cc(C(=O)NCc2cccs2)no1	3%	8%	19%	29%	u	32%
COc1ccc(CNC(=O)CN2C(=O)COc3ccccc32)c(OC)c1	x	x	x	x	-8%	x
COC(=O)c1ccc(NC(=O)CN2CCN(CCO)CC2)cc1	0%	0%	14%	-1%	2%	-4%
CCOC(=O)c1cc(=O)n2c(nc3ccccc32)[nH]1	-9%	-10%	x	0%	u	x
O=C(NC(=S)NCCc1ccccc1)c1ccco1	1%	-10%	u	27%	u	6.3µM*
COc1cccc(C2CC3(CC(C)(C)NC(=S)N3)Oc3cc(O)ccc32)c1 (stereo unspecified)	2%	-3%	-1%	11%	u	-38%
SMILES	uPA generation	Mito fusion yeast	Gal4-VP16 FLuc	a7 integrin act	Chronic BCR inh	RORgamma inh
COc1ccc(C2NC(c3ccc(OC)cc3OC)C(C)C(=O)C2C)c(OC)c1 (stereo unspecified)	2%	-1%	0%	15%	-6%	13%
O=C(NC(=S)N1CCN(Cc2ccccc2)CC1)c1ccco1	0%	-5%	3.5µM*	-5%	u	0.89µM*
CNC(=S)N/N=C/c1cn(Cc2ccc(F)cc2)c2ccccc12	-13%	15%	1.1µM*	-6%	-7%	0.89µM*
COc1cc2c(cc1OC)C(C1C(=O)CCCC1=O)N(C(=O)CCl)CC2 (stereo unspecified)	-2%	-6%	5%	-12%	1%	-16%
Cc1cc(Br)ccc1OCCCCN1CCCCC1	-4%	u	-6%	-63%	-18%	-9%
CN(C)/C=N/C(=S)Nc1ccccc1	-3%	1%	16%[10 µM]	-26%	-2%	16µM*
O=C(NNC1=NCCCCC1)c1cccc([N+](=O)[O-])c1	-5%	3%	-12%	21%	5%	-4%
COc1ccc(NC(=S)NC(C)C(c2ccccc2)N2CCOCC2)cc1 (stereo unspecified)	5%	-10%	u	7%	4%	4.5µM*
Cc1nc(C(=O)NNC(=O)c2ccccc2)c(C(F)(F)F)o1	1%	2%	-4%	-11%	-17%	11µM*
CCOc1ccc(NC(=S)Nc2cc(OC)c(Cl)cc2OC)cc1	-4%	1%	22µM*	-18%	-2%	10µM*
CC(=O)/C(=N\Nc1ccccc1)Sc1cccc2cccnc12	-3%	16%	u	36%	3%	14µM*
CCNC(=S)N/N=C(\C)c1ccc(N2CCOCC2)cc1	-2%	-6%	3.5µM*	15%	u	2.5µM*
O=C(CSc1ccccc1)NCc1ccc2c(c1)CCN2C(=O)c1ccccc1	x	x	x	x	6%	x
CCCCOc1ccc(CNC(=S)N/N=C/c2ccc(OC)c(OC)c2)cc1	-4%	-6%	2.5µM*	-8%	u	4.5µM*
O=C(O)c1ccc(N/N=C/C(Br)=C/c2ccccc2)cc1	u	-3%	10µM*	-52%	u	8.9µM*
O=C(N/N=C/c1cn(-c2ccccc2)nc1-c1cc2ccccc2o1)c1c[nH]c2ccccc12	-2%	10%	-1%	2%	6%	u
ClCc1nc2ccccc2n1Cc1ccccc1	16%	-6%	-6%	-39%	4%	16%
CC(/C=C/C=C(\C)C(=O)O[C@@H]1O[C@H](CO[C@@H]2O[C@H](CO)[C@@H](O)[C@H](O)[C@H]2O)[C@@H](O)[C@H](O)[C@H]1O)=C\C=C\C=C(C)\C=C\C=C(/C)C(=O)O[C@@H]1O[C@H](CO[C@@H]2O[C@H](CO)[C@@H](O)[C@H](O)[C@H]2O)[C@@H](O)[C@H](O)[C@H]1O	x	x	-7%	x	x	-8%[10 µM]
CCOC(=O)C1CCCN(C(=O)CNS(=O)(=O)c2ccc(Br)s2)C1 (stereo unspecified)	x	-3%	-4%	2µM*	4%	18%
